Screen size: about 330,000 compounds; about 940 (0.28%) were called active. Cut-off read from the data, not from the text of the source: active = inhibition above about 12%; inactive = the rest. Many of the other results were omitted from the sample, so actives are more common in it than they were.
Assay: reduced growth of AddAB-expressing E. coli cells – absorbance, AddAB inhibitor project, primary screen (AID 435030);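 note: 0% = vehicle wells of infected cells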
Settings: E. coli expressing H. pylori AddAB, at 11.9 µM, active compounds read high

inhibition, active:
O=C(NCC1CCCO1)C(C(=O)c1ccccc1)n1cc(Cl)ccc1=O (configuration not stated) 99.8%
O=C(OCC1O[C@@H](OC(=O)c2cc(O)c(O)c(O)c2)[C@@H](OC(=O)c2cc(O)c(O)c(O)c2)[C@@H](OC(=O)c2cc(O)c(O)c(O)c2)[C@@H]1OC(=O)c1cc(O)c(O)c(O)c1)c1cc(O)c(O)c(O)c1 (some centres not stated) 27.8%
O=C1CCC(=O)N(O)CCCCCNC(=O)CCC(=O)N(O)CCCCCNC(=O)CCC(=O)N(O)CCCCCN1 35.8%
C=C1c2c(Cl)ccc(O)c2C(O)=C2C(=O)[C@]3(O)C(O)=C(C(N)=O)C(=O)[C@@H](N(C)C)[C@@H]3[C@@H](O)C12 (some centres not stated) 103%
CCOC(=O)c1ccc(NC(=O)Cn2cnc3cc(C)c(C)cc32)cc1 21%
O=C(/C=C/c1ccc([N+](=O)[O-])o1)NNC(=O)c1ccc(F)cc1 97.8%
Cc1cn(C2C=CC(CO)O2)c(=O)[nH]c1=O (configuration not stated) 20.5%
CN1CCN(c2cc3c(cc2F)c(=O)c(C(=O)O)cn3CCF)CC1 98.6%
Cc1cccc(NC(=O)Cn2cc(C(=O)c3ccco3)c3ccccc32)c1 13.8%
Cc1ccc(C(=O)/C=C/Nc2ccc(S(=O)(=O)Nc3onc(C)c3C)cc2)cc1 12.7%
CCn1c(/C=C/c2ccc([N+](=O)[O-])o2)nc2ccccc2c1=O 17.8%
CC(=O)c1c(C)n([O-])c2ccccc2[n+]1=O 38.5%
CCOc1ccccc1NC(=O)C12CC3CC(C1)CC(c1ccc(C)cc1)(C3)C2 78.7%
O=C(OCC(=O)c1cccs1)c1ccc([N+](=O)[O-])o1 16.4%
CC[C@H]1OC(=O)[C@H](C)[C@@H](O[C@H]2C[C@@](C)(OC)[C@@H](O)[C@H](C)O2)[C@H](C)[C@@H](O[C@@H]2O[C@H](C)C[C@H](N(C)C)[C@H]2O)[C@](C)(O)C[C@@H](C)[C@@H]2N[C@@H](COCCOC)O[C@H]([C@H]2C)[C@]1(C)O 41%
CCn1cc(C(=O)NCCO)c(=O)c2cc(F)c(N3CCN(C)CC3)cc21 98.8%
C=CC1=C(C(=O)O)N2C(=O)[C@@H](NC(=O)/C(=N\OCC(=O)O)c3csc(N)n3)[C@H]2SC1 99.5%
Nc1nonc1-n1nnc(C(=O)N/N=C/c2cc(Br)ccc2O)c1CSC1=NCCS1 17.5%

inhibition, inactive:
Nc1nonc1-n1nnc(C(=O)N/N=C/c2ccccc2O)c1CN1CCCC1 4.54%
COc1ccccc1NC(=O)C1=C(C)Nc2ncnn2C1c1ccc(C)o1 (configuration not stated) -0.48%
O=C(CCS(=O)(=O)c1ccccc1)Nc1nc2c(s1)CCCC2 -2.56%
COc1ccc(CC(=O)Nc2c(C(N)=O)oc3ccccc23)cc1 2.54%
CSCc1ccc(C(=O)Nc2cc(C)cc(C)c2)cc1 0.9%
COC(=O)N/N=C/c1ccc(-c2ccc(Cl)c(Cl)c2)o1 1.71%
CCOc1cccc(/C=N/NC(=S)NCCN2CCOCC2)c1O -0.42%
O=C(N/N=C\c1ccc(-c2ccc(Cl)c(Cl)c2)o1)C(=O)N1CCCC1 -0.96%
NC(=O)COC(=O)c1sc2cc(F)ccc2c1Cl 1.69%
CC1CN(C(=S)Nc2ccccc2F)CC(C)O1 (configuration not stated) -1.09%
CCC(C)[C@H]1COCCS(=O)(=O)N1Cc1ccc(C)cc1 (some centres not stated) 2.11%
COc1ccc(N2CCN(S(=O)(=O)CCNC(=O)C34CC5CC(CC(C5)C3)C4)CC2)cc1 3.21%
O=C1N[C@H](Cc2ccccc2)C(=O)N[C@H]1Cc1cn(S(=O)(=O)c2ccccc2)c2ccccc12 3.88%
CCOC(=O)N1CCC(Nc2c(NCCCN3CCN(c4ccc(OC)cc4)CC3)c(=O)c2=O)CC1 2.85%
O=C(CCCN1C(=O)CCC1=O)Nc1ccc(Cl)c(C(F)(F)F)c1 2.75%
COc1ccccc1CNC(=O)Cn1c(=O)oc2cc(Cl)ccc21 4.32%
Cc1ccc(Cl)cc1NC(=S)N(CCN(C)C)Cc1cccs1 4.63%
O=C(Nc1ccc(OC(F)(F)F)cc1)c1ccc2c(c1)no[n+]2[O-] 3.14%
CCOc1ccc(N(CC(=O)Nc2ccccc2F)S(=O)(=O)c2c(C)[nH]c(=O)[nH]c2=O)cc1 3.71%
Cc1cnc(NC(=O)c2ccccn2)s1 -4.66%
CC1CCCC(C)N1C(=O)CN1CCN(c2nc(-c3ccc(F)cc3)cs2)CC1 (configuration not stated) 1.81%
CCCCOc1ccc(Cl)cc1CSc1nncn1N 0.43%
O=C(CNc1ccc(F)cc1F)NC(=O)NCc1ccco1 -1.79%
COC(=O)c1cc(S(=O)(=O)N2CCC(C(N)=O)CC2)oc1C -2.11%
COc1ccc(OC)c(NC(=O)C2CCCN2S(=O)(=O)c2cccc3nsnc23)c1 (configuration not stated) 2.19%
COC(=O)c1cc(S(=O)(=O)Nc2ccc(C)c(F)c2)c[nH]1 2.73%
C#CCSc1nnc(-c2sc3ccccc3c2Cl)o1 1.12%
CCn1cc(CN2CCN(CC(C)(C)C)C(CCO)C2)c2ccccc21 (configuration not stated) -1.04%
O=C(NCc1ccco1)c1ccc([N+](=O)[O-])cc1Cl 0%
O=C1Nc2cc(Cl)c(Cl)cc2N(O)N1c1cc(Cl)cc(Cl)c1 -1%
Cc1cc(C)cc(C(=O)NC2C(=O)N3C(C(=O)O)=C(CSc4nnc(C)s4)CSC23)c1 (configuration not stated) -1.61%
COc1cccc(NC(=O)C(Sc2nc3ccccc3c(=O)n2CC(C)C)c2ccccc2)c1 (configuration not stated) 2.26%
Cc1nc2ccccc2nc(=O)c1NNc1ccc([N+](=O)[O-])cc1 0.52%
COc1ccc(CCNC(=O)/C(C#N)=C2\N=C(NC(=O)c3cccs3)c3ccccc32)cc1 3.86%
CCNc1nc(NC(C)C)nc(N2CC(=O)N(CC(=O)OCC)C2=N)n1 -0.43%
O=C(CCNS(=O)(=O)c1ccccc1)NCCSc1ccc(Br)cc1 -1.46%
CCOCCCn1c(NN)nc2ccccc2c1=O 1.87%
O=C(Nc1ccc(Br)cn1)c1ccc([N+](=O)[O-])cc1Cl -0.17%
Cc1ccc(OCC(=O)c2cc(C)n(Cc3ccco3)c2C)c([N+](=O)[O-])n1 3.36%
O=C(c1n[nH]c2c1CCC2)N1CCCC(Nc2cccc(F)c2)C1 (configuration not stated) 2.86%
O=C(CSc1ccc(-c2ccc(-n3cccn3)cc2)nn1)Nc1ccc([N+](=O)[O-])cc1 2.04%
CCOC(=O)c1cnc(-n2nc(C)cc2C)nc1NNc1cc(C)nc(-c2ccccc2)n1 1.33%
COc1cccc(OC)c1CN(C)C(=O)c1cnccc1C(F)(F)F 3.15%
O=c1oc2c(Cl)cc(Cl)cc2cc1-c1nnc(Nc2ccccc2F)s1 -1.06%
CCCCCCn1cc(C(=O)O)c(=O)c2cc(F)c(N3CCCCC3)cc21 -1.14%
CNC(C)C#Cc1ccc2sc3cc(OC)c(OC)cc3c(=O)c2c1 (configuration not stated) 3.07%
CC(C)C[C@H]1CN=C(Nc2ccccc2)N1CC1CCCCC1 2.92%
CCCC(=O)OCC(=O)Nc1cc(Cl)ccc1[N+](=O)[O-] 0.77%
Cc1nn(C)c(C)c1Sc1ccccc1N -0.51%
Cc1ccc(S(=O)(=O)N2[C@@H](c3cccc4ccccc34)C(C(=O)O)=C[C@H]2C(C)(C)C)cc1 -0.17%
O=C(Oc1ccc([N+](=O)[O-])cc1)c1ccc2ccccc2n1 0.94%
O=C(CCNC(=O)c1ccccc1)NN=Cc1ccc(Br)o1 -1.39%
NC(=O)NCCCC(=O)O 4.03%
CCn1c(=S)sc2c(=O)n(CC(=O)Nc3ccc(OC)cc3)c(C)nc21 0.15%
CN1C(=O)c2ccc(C(=O)Nc3ccc(Br)cn3)cc2C1=O -3.02%
NS(=O)(=O)c1cccc(NC(=O)COC(=O)c2cc([N+](=O)[O-])ccc2N2CCCC2)c1 0.9%
CCn1c(/C=C/Nc2ccccc2)[n+](CC)c2ccc(C(=O)OCC(F)(F)F)cc21 -1.7%
NC(=O)C1CCN(C(=O)c2ccc3c(=O)n(Cc4cccc(Br)c4)c(=S)[nH]c3c2)CC1 1.96%
O=C1CCCC(O)=C1N=Nc1ccc2ncsc2c1 1.13%
Brc1cnc(N2CCCC2)nc1N1CCCCC1 2.22%
CC(C)(C)OC(=O)C1=C(CO)CS[C@@H]2[C@H](NC(=O)Cc3ccccc3)C(=O)N12 0.4%
O=C(O)C(c1ccccc1)N1C(=O)/C(=C\c2ccc(-c3cccc(Cl)c3)o2)SC1=S (configuration not stated) 1.17%
COc1ccc(C2/C=C\CN(CC(C)C)CC(=O)N2Cc2ccc(F)cc2)cc1 (configuration not stated) 2.22%
O=C(C/C(=N\NC(=O)c1ccccc1Br)C(F)(F)F)c1cccs1 0.69%
O=C(NC(Cc1ccccc1)C(=O)O)/C(=C\c1ccccc1)NC(=O)c1ccco1 (configuration not stated) 0.08%
COC(=O)C1(C)NC(c2ccc(F)cc2)C2C(=O)N(c3ccccc3)C(=O)C21 (configuration not stated) 1.16%
COc1ccc(Cl)cc1C(=O)OCC(=O)NCc1cccs1 0.75%
O=C(Nc1ccc2c(c1)CCC2)c1ccc(Br)s1 0.08%
Cc1ccc(COc2ccc(C(=O)NN)cc2)cc1 3%
CC(=O)/C(=N\Nc1ccc(Cl)cc1Cl)Sc1cccc2cccnc12 -1.2%
CC(C)(C)NC(=O)COC(=O)c1cc(Br)ccc1Cl 1.15%
COc1nc(N(C)C)nc(N2CC(=O)N(CCNS(=O)(=O)c3ccc(C)cc3)C2=N)n1 -0.32%
Nc1nonc1-n1nnc(C(=O)N/N=C/c2c[nH]c3ccccc23)c1-c1ccccc1 0.34%
CCCCNC(=O)c1cn(CC)c2cc(N3CCN(C(=O)c4ccco4)CC3)c(F)cc2c1=O 11.8%

Source: PubChem BioAssay AID435030 (The Scripps Research Institute Molecular Screening Center, 2010)
